# Assay results as given in PubChem BioAssay.
# Legend:
# Test in all cases: inhibition of PEG-3 promoter-driven reporter – cell-based, HeLa, luciferase, CREF/GAPDH counter-screen panel, dose response (AID 624167)
# PEG-3 [1] = molecular target: PEG-3 (UniProt Q6IN02); settings: CREF/GAPDH counter-screens; HeLa PEG-Prom luciferase reporter, overnight, run 1, dose range 1, at 100 µM (top of the series) unless noted
# PEG-3 [2] = molecular target: PEG-3 (UniProt Q6IN02); settings: CREF/GAPDH counter-screens; HeLa PEG-Prom luciferase reporter, overnight, run 2, dose range 1, at 100 µM (top of the series) unless noted
# Rat fibroblasts (CREF) [3] = settings: CREF/GAPDH counter-screens; run 1, dose range 1, at 100 µM (top of the series)
# Rat fibroblasts (CREF) [4] = settings: CREF/GAPDH counter-screens; run 2, dose range 1, at 100 µM (top of the series)
# PEG-3, sequence (Q6IN02 whole entry, looked up): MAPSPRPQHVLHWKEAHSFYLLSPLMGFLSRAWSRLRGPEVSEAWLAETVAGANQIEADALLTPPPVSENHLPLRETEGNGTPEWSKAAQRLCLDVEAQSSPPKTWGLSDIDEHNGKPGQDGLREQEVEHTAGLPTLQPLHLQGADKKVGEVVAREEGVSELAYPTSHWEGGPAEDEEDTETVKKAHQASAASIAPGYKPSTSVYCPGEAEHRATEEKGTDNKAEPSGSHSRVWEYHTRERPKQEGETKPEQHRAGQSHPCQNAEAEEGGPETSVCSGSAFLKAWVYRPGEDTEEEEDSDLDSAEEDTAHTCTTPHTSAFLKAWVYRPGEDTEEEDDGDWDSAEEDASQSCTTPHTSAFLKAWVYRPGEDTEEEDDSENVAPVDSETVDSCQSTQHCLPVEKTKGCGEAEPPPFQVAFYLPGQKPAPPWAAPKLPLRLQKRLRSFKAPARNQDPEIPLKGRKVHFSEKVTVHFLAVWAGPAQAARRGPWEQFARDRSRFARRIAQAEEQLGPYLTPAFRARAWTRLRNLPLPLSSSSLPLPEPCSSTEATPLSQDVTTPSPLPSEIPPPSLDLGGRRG
smiles,measurement,setting,value
Cc1ccc2nc(-c3ccc4c(c3)OCCO4)cn2c1,inhibition,PEG-3 [1],98.2%
same,inhibition,PEG-3 [2],99.6%
same,inhibition,Rat fibroblasts (CREF) [3],100%
same,inhibition,Rat fibroblasts (CREF) [4],99.9%
S=C(NN=C(c1ccccc1)c1ccccn1)N(Cc1ccccn1)Cc1ccccn1,inhibition,PEG-3 [1],102%
same,inhibition,PEG-3 [2],102%
same,inhibition,Rat fibroblasts (CREF) [3],97.9%
same,inhibition,Rat fibroblasts (CREF) [4],98%
COc1cccc(-c2sc3ccccc3c2-c2ccc(OCCN(C)C)cc2)c1,inhibition,PEG-3 [1],99.6%
same,inhibition,PEG-3 [2],98.6%
same,inhibition,Rat fibroblasts (CREF) [3],98.7%
same,inhibition,Rat fibroblasts (CREF) [4],99.3%
O=C(O)c1ccc(N/N=C/c2ccc(OC(=O)c3cccc(Cl)c3)cc2)cc1,inhibition,PEG-3 [1],101%
same,inhibition,PEG-3 [2],99.4%
same,inhibition,Rat fibroblasts (CREF) [3],46.5%
same,inhibition,Rat fibroblasts (CREF) [4],40%
CS(=O)(=O)c1ccc(-c2cn3cc(C(=O)O)ccc3n2)cc1,inhibition,PEG-3 [1],82.1%
same,inhibition,PEG-3 [2],57.2%
same,inhibition,Rat fibroblasts (CREF) [3],71%
same,inhibition,Rat fibroblasts (CREF) [4],66.8%
Clc1ccccc1/C=C/c1nc(-c2ccccn2)no1,inhibition,PEG-3 [1],87.3%
same,inhibition,PEG-3 [2],96.5%
same,inhibition,Rat fibroblasts (CREF) [3],89.2%
same,inhibition,Rat fibroblasts (CREF) [4],76.1%
O=c1cnnc(N/N=C/c2ccccn2)[nH]1,inhibition,PEG-3 [1],66.3%
same,inhibition,PEG-3 [2],58.7%
same,inhibition,Rat fibroblasts (CREF) [3],49.4%
same,inhibition,Rat fibroblasts (CREF) [4],51.1%
COc1ccc(NC(=O)c2cc(-c3ccccn3)nc3ccccc23)cc1S(=O)(=O)N(C)C,inhibition,PEG-3 [1],56.4%
same,inhibition,PEG-3 [2],61.2%
same,inhibition,Rat fibroblasts (CREF) [3],-4.8%
same,inhibition,Rat fibroblasts (CREF) [4],-6.75%
Cc1ccc(-c2cc3c(nn2)-c2ccccc2C3=O)cc1,inhibition,PEG-3 [1],98.6%
same,inhibition,PEG-3 [2],88.7%
same,inhibition,Rat fibroblasts (CREF) [3],92.8%
same,inhibition,Rat fibroblasts (CREF) [4],94.8%
O=C(CNC(=O)C(c1ccccc1)c1ccccc1)N/N=C/c1ccc(O)cc1O,inhibition,PEG-3 [1],53.4%
same,inhibition,PEG-3 [2],52.3%
same,inhibition,Rat fibroblasts (CREF) [3],28.9%
same,inhibition,Rat fibroblasts (CREF) [4],35.6%
O=C(Nc1ccc(Cc2ccncc2)cc1)c1ccc([N+](=O)[O-])o1,inhibition,PEG-3 [1],99.1%
same,inhibition,PEG-3 [2],101%
same,inhibition,Rat fibroblasts (CREF) [3],100%
same,inhibition,Rat fibroblasts (CREF) [4],99.5%
O=C(Nc1ccccc1)c1nc[nH]c1C(=O)NCCCCCCNC(=O)c1[nH]cnc1C(=O)Nc1ccccc1,inhibition,PEG-3 [1],-14.1%
same,inhibition,PEG-3 [2],24.2%
same,inhibition,Rat fibroblasts (CREF) [3],-4.97%
same,inhibition,Rat fibroblasts (CREF) [4],-1.9%
C(=N\Nc1ccc2ccccc2n1)/c1ccc2c(c1)OCCO2,inhibition,PEG-3 [1],98.4%
same,inhibition,PEG-3 [2],96.2%
same,inhibition,Rat fibroblasts (CREF) [3],53.6%
same,inhibition,Rat fibroblasts (CREF) [4],101%
COC1=CC(=O)c2c(ccc3ncnc(N)c23)C1=O,inhibition,PEG-3 [1],102%
same,inhibition,PEG-3 [2],99%
same,inhibition,Rat fibroblasts (CREF) [3],101%
same,inhibition,Rat fibroblasts (CREF) [4],100%
Cc1ccc(C(=O)Nc2cnc3ccccc3c2)cc1,inhibition,PEG-3 [1],91.5%
same,inhibition,PEG-3 [2],98%
same,inhibition,Rat fibroblasts (CREF) [3],83.4%
same,inhibition,Rat fibroblasts (CREF) [4],77.7%
CC(C)CCCCCCCCCCCCC(=O)NCC(=O)NC1C(O)C(O)C(Nc2ncnc3nc[nH]c23)OC1C(O)CO (stereo not drawn),inhibition,PEG-3 [1],102%
same,inhibition,PEG-3 [2],98.2%
same,inhibition,Rat fibroblasts (CREF) [3],99.5%
same,inhibition,Rat fibroblasts (CREF) [4],9.65%
CCCCCCN1C=C/C(=C\C=C(C#N)C#N)c2ccccc21,inhibition,PEG-3 [1],54.3%
same,inhibition,PEG-3 [2],78.7%
same,inhibition,Rat fibroblasts (CREF) [3],43.7%
same,inhibition,Rat fibroblasts (CREF) [4],89.7%
Cc1oc(-c2ccc3c(c2)OCCO3)cc1C(=O)O,inhibition,PEG-3 [1],101%
same,inhibition,PEG-3 [2],99.2%
same,inhibition,Rat fibroblasts (CREF) [3],84.4%
same,inhibition,Rat fibroblasts (CREF) [4],81.3%
O=C(CN1C(=O)c2ccccc2S1(=O)=O)c1ccc2c(c1)OCCO2,inhibition,PEG-3 [1],102%
same,inhibition,PEG-3 [2],101%
same,inhibition,Rat fibroblasts (CREF) [3],95.2%
same,inhibition,Rat fibroblasts (CREF) [4],96%
CN(C)c1c([N+](=O)[O-])cc(N2C(=O)C=CC2=O)cc1[N+](=O)[O-],inhibition,PEG-3 [1],102%
same,inhibition,PEG-3 [2],102%
same,inhibition,Rat fibroblasts (CREF) [3],101%
same,inhibition,Rat fibroblasts (CREF) [4],100%
CCCCC(=O)NC(c1ccccc1OC)c1ccc2cccnc2c1O (stereo not drawn),inhibition,PEG-3 [1],67.7%
same,inhibition,PEG-3 [2],68.4%
same,inhibition,Rat fibroblasts (CREF) [3],-8.76%
same,inhibition,Rat fibroblasts (CREF) [4],5.38%
CN=c1scc(-c2cccs2)n1/N=C/c1ccccc1O,inhibition,PEG-3 [1],93.6%
same,inhibition,PEG-3 [2],102%
same,inhibition,Rat fibroblasts (CREF) [3],98.2%
same,inhibition,Rat fibroblasts (CREF) [4],97.1%
O=[N+]([O-])c1ccc(-c2ccc(/C=N/Nc3nc(NCc4ccccc4)nc(N4CCOCC4)n3)o2)cc1,inhibition,PEG-3 [1],99.5%
same,inhibition,PEG-3 [2],91.5%
same,inhibition,Rat fibroblasts (CREF) [3],97.5%
same,inhibition,Rat fibroblasts (CREF) [4],96.9%
O=C(N/N=C/c1ccc(Cl)c([N+](=O)[O-])c1)c1cc(-c2ccc3c4c(cccc24)CC3)n[nH]1,inhibition,PEG-3 [1],"95.1% [run 1, dose range 1, at 50 µM]"
same,inhibition,PEG-3 [2],93.6%
same,inhibition,Rat fibroblasts (CREF) [3],-4.6%
same,inhibition,Rat fibroblasts (CREF) [4],4.99%
Cc1cc(C(=O)CN2C(=O)c3ccccc3S2(=O)=O)c(C)n1-c1ccccc1,inhibition,PEG-3 [1],98.9%
same,inhibition,PEG-3 [2],98%
same,inhibition,Rat fibroblasts (CREF) [3],90.6%
same,inhibition,Rat fibroblasts (CREF) [4],89.8%
O=C(Nc1nc2cc3c(cc2s1)OCO3)C1=COCCO1,inhibition,PEG-3 [1],88.1%
same,inhibition,PEG-3 [2],94%
same,inhibition,Rat fibroblasts (CREF) [3],93.7%
same,inhibition,Rat fibroblasts (CREF) [4],94%
CCOc1ccc2c(ccc(/C=C/c3cc(C)c4cccnc4c3O)[n+]2C)c1,inhibition,PEG-3 [1],101%
same,inhibition,PEG-3 [2],99.4%
same,inhibition,Rat fibroblasts (CREF) [3],98.8%
same,inhibition,Rat fibroblasts (CREF) [4],98.5%
Cc1cc(NC(c2cccnc2)c2ccc3cccnc3c2O)no1 (stereo not drawn),inhibition,PEG-3 [1],63.9%
same,inhibition,PEG-3 [2],74%
same,inhibition,Rat fibroblasts (CREF) [3],59.7%
same,inhibition,Rat fibroblasts (CREF) [4],94.9%
O=C(/C=C/c1ccccc1)Nc1cccc(C(=O)O)c1,inhibition,PEG-3 [1],99%
same,inhibition,PEG-3 [2],97.4%
same,inhibition,Rat fibroblasts (CREF) [3],96.8%
same,inhibition,Rat fibroblasts (CREF) [4],95.7%
COc1ccccc1C(=O)Nc1nc2ccccc2[nH]1,inhibition,PEG-3 [1],99.2%
same,inhibition,PEG-3 [2],102%
same,inhibition,Rat fibroblasts (CREF) [3],100%
same,inhibition,Rat fibroblasts (CREF) [4],99.5%
Cc1c(C)c2ccc(OCC(=O)Nc3ccccn3)c(C)c2oc1=O,inhibition,PEG-3 [1],99.2%
same,inhibition,PEG-3 [2],93.2%
same,inhibition,Rat fibroblasts (CREF) [3],98.5%
same,inhibition,Rat fibroblasts (CREF) [4],97.8%
Brc1ccc(N/N=C(/N=Nc2nn[nH]n2)c2ccccc2)cc1,inhibition,PEG-3 [1],100%
same,inhibition,PEG-3 [2],99.8%
same,inhibition,Rat fibroblasts (CREF) [3],75.7%
same,inhibition,Rat fibroblasts (CREF) [4],70%
CCn1nc(C)cc1-c1nnc(Sc2ncc([N+](=O)[O-])s2)n1C,inhibition,PEG-3 [1],102%
same,inhibition,PEG-3 [2],101%
same,inhibition,Rat fibroblasts (CREF) [3],99.4%
same,inhibition,Rat fibroblasts (CREF) [4],98.8%
COc1cc(/C=C2\SC(=Nc3ccccc3OC)NC2=O)ccc1O,inhibition,PEG-3 [1],-37%
same,inhibition,PEG-3 [2],"89.3% [run 2, dose range 1, at 25 µM]"
same,inhibition,Rat fibroblasts (CREF) [3],-38.3%
same,inhibition,Rat fibroblasts (CREF) [4],-20.9%
CN1C/C(=C/c2ccccc2[N+](=O)[O-])C(=O)/C(=C\c2ccccc2[N+](=O)[O-])C1,inhibition,PEG-3 [1],101%
same,inhibition,PEG-3 [2],102%
same,inhibition,Rat fibroblasts (CREF) [3],71.1%
same,inhibition,Rat fibroblasts (CREF) [4],95.6%
Cc1ccccc1CNC(=O)C1CCCN(c2nnc(C)c3c(C)n(-c4ccccc4)nc23)C1 (stereo not drawn),inhibition,PEG-3 [1],99%
same,inhibition,PEG-3 [2],101%
same,inhibition,Rat fibroblasts (CREF) [3],98.3%
same,inhibition,Rat fibroblasts (CREF) [4],99.4%
CCc1ccc(/C=C2\SC(=S)N(CCCC(=O)Nc3cc(C)on3)C2=O)cc1,inhibition,PEG-3 [1],80%
same,inhibition,PEG-3 [2],87.3%
same,inhibition,Rat fibroblasts (CREF) [3],29.1%
same,inhibition,Rat fibroblasts (CREF) [4],27.4%
